Assay in all cases: NCI-60 one-dose screen, 48 h (100 = growth as untreated, 0 = no growth, -100 = all killed)
Common to all, as to settings: 10 µM unless noted

Assay [1] has as its system BT-549 breast.
The test system of assay [2] is MDA-MB-435 melanoma.
In assay [3] the test system is SW-620 colon.
Assay [4] concerns MCF7 breast.
Assay [5] relates to HCT-116 colon.
In assay [6] the test system is HCC-2998 colon.
Assay [7] deals with KM12 colon.

Each structure is given as a SMILES string. About 83,000 compounds went through this panel and 20% of them were active in at least one assay; those are over-represented in the sample as a whole.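 Negative percent growth values reflect cell death: -40 means 40% of the cells present at the start died, and -100 means all died.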 Values without a mark were called inactive. Calls of active or inactive are those of the source. How the source made its calls: active means growth percent below 10; inactive means the rest.

Regarding `NC(=S)NN=C1CCCCC1`, the growth in assay [1] is 85.6%; in assay [2] it was 88.8%; in assay [3] it was 69.1%; in assay [4] it was 15.9%; in assay [5], 8.08% (active); in assay [6], 105%. Also, the growth in assay [7] is 107%.
Turning to `C#CCN1C(=O)/C(=c2\sc3n(c2=O)C2C(NN=3)N(CC)C(=O)N2CC)c2ccccc21` (stereo unspecified), the growth is 39.7% in assay [1]; -63.2% (active) in assay [2]; 24.3% in assay [3]; 23.3% in assay [4]; 4.43% (active) in assay [5]; -1.47% (active) in assay [6]. The growth in assay [7] is 14.1%.
As for `CCCCCCCCCCCCCCCCCCOc1cccc(CCOP(=O)(O)OCC[N+](C)(C)C)c1`, the growth in assay [1] was 92.5%; in assay [2], 93.6%; in assay [3] it was 94.3%; in assay [4], 88.8%; in assay [5], 70%; in assay [6] it was 82.5%. Moreover, the growth in assay [7] is 50.1%.
As for `Nc1c(C(=O)Nc2cccc(Cl)c2Cl)sc2nc3c(cc12)C(=O)CCC3`, the growth is 95.3% in assay [1]; 20.6% in assay [2]; 64% in assay [3]; 86.7% in assay [4]; 93% in assay [5]; 77.8% in assay [6]. Moreover, the growth in assay [7] is 67.5%.
Consider `c1ccn2nnnc2c1`, for which the growth in assay [1] is 67.2%; in assay [3], 106%; in assay [4] it was 93.1%; in assay [6] it was 91.6%; in assay [7], 99.5%.
Consider `COc1ccc(NC(=S)/N=c2\oc3c(OC)cccc3cc2-c2cc3ccccc3[nH]2)cc1`, for which the growth is 90.4% in assay [1]; 77.2% in assay [2]; 84.3% in assay [3]; 81% in assay [4]; 64.7% in assay [5]; 101% in assay [6]. In assay [7], the growth is 73.2%.
Consider `CC(=O)OCC1OC(OCC2OC(OC(C)=O)C(OC(C)=O)C(OC(C)=O)C2OC(C)=O)C(OC(C)=O)C(OC(C)=O)C1OC(C)=O` (stereo unspecified), for which the growth in assay [1] was 100%; in assay [2], 104%; in assay [3] it was 105%; in assay [4] it was 94.9%; in assay [5], 99%; in assay [6], 96.2%. For the same compound, the growth in assay [7] was 108%.
For `CCN1C(=O)N(CC)C2C1NN=c1s/c(=C3\C(=O)N(C4CCCC4)c4ccccc43)c(=O)n12` (stereo unspecified), the growth in assay [1] is 20%; in assay [2], -42.8% (active); in assay [3], 28.5%; in assay [4], 21.4%; in assay [5] it was 0.802% (active); in assay [6], -16.7% (active). In addition, the growth in assay [7] was 10.9%.
With `COc1ccc(NC(=O)/N=c2\oc3c(OC)cccc3cc2-c2cc3ccccc3[nH]2)cc1`, the growth in assay [1] was 81.9%; in assay [3], 70.3%; in assay [4], 70.1%; in assay [5], 28.1%; in assay [6] it was 95.5%; in assay [7] it was 63.1%.
`Cc1ccc(S(=O)(=O)OC2COCOC2C(OS(=O)(=O)c2ccc(C)cc2)C2OCOCC2OS(=O)(=O)c2ccc(C)cc2)cc1` (stereo unspecified): the growth is 98.2% in assay [1]; 108% in assay [2]; 108% in assay [3]; 103% in assay [4]; 113% in assay [6]; 107% in assay [7].
Consider `COc1ccc(/C=c2\sc3n(c2=O)C2C(NN=3)N(C)C(=O)N2C)cc1` (stereo unspecified), for which the growth in assay [1] was 75.3%; in assay [2], -60.6% (active); in assay [3], 23.5%; in assay [4], 22.7%; in assay [6], 54.9%; in assay [7], 22.8%.
On to `O=C(CC(O)c1ccncc1)c1ccccc1` (stereo unspecified), for which the growth in assay [1] was -63.7% (active); in assay [2], 105%; in assay [3], 109%; in assay [4], -24.2% (active); in assay [5], 15.5%; in assay [6], 19.2%. In addition, the growth in assay [7] is 38.2%.
Regarding `COc1cccc2cc(-c3cc4ccccc4[nH]3)c(=NC(=O)c3ccc(Cl)cc3)oc12`, the growth in assay [1] is 62.7%; in assay [2], 33.1%; in assay [3], 7.3% (active); in assay [4] it was 73.5%; in assay [5] it was 26.9%; in assay [6], 75.7%. The growth in assay [7] is 33.9%.
As for `CCCCCCCCCCCCOB(OCCCCCCCCCCCC)OCCCCCCCCCCCC`, the growth in assay [1] is 96.7%; in assay [2], 114%; in assay [3] it was 117%; in assay [4] it was 97.5%; in assay [5], 123%; in assay [6], 91.6%. Besides, the growth in assay [7] is 102%.
Take `Cc1cc(Nc2nc(-c3ccncc3)nc3ccccc23)n[nH]1`: the growth is 82.7% in assay [1]; 40.3% in assay [2]; 78.3% in assay [3]; 40.2% in assay [4]; 39.3% in assay [5]; 18.8% in assay [7].
As to `CCCCCCCC/C=C\CCCCCCCCOc1ccccc1CCOP(=O)(O)OCC[N+](C)(C)C`, the growth in assay [2] was 92.7%; in assay [3], 67.8%; in assay [4], 74.2%; in assay [5], 27.2%; in assay [6], 74.3%; in assay [7] it was 21.8%.
As to `O=C(Nc1ccccc1)OCC1OCOC(COC(=O)Nc2ccccc2)C1OC(=O)Nc1ccccc1` (stereo unspecified), the growth was 93.5% in assay [1]; 11.2% in assay [2]; 8.17% (active) in assay [3]; 16.5% in assay [4]; -51.6% (active) in assay [5]; 36.9% in assay [6]. For the same compound, the growth in assay [7] is 51.2%.
On to `C#CCN1C(=O)/C(=c2\sc3n(c2=O)NC2C(N=3)N(CC)C(=O)N2CC)c2ccccc21` (stereo unspecified), for which the growth was 83.4% in assay [1]; -26.6% (active) in assay [2]; 41% in assay [3]; 42.2% in assay [4]; 100% in assay [6]; 46.8% in assay [7].
Turning to `COc1cc(CCn2nnc3c(Nc4ccc(N5CCOCC5)cc4)ncnc32)cc(OC)c1`, the growth in assay [3] is 90.8%; in assay [4], 102%; in assay [5], 101%; in assay [6], 99.7%.
With `COc1cccc(-n2cc(-c3nc(Cl)c4ccccc4n3)nn2)c1`, the growth is 96.1% in assay [1]; 97.3% in assay [2]; 110% in assay [3]; 92.6% in assay [4]; 89.5% in assay [5]; 105% in assay [6]. The growth in assay [7] was 106%.
For `COc1cc(CCn2nnc3c(NCCCCO)ncnc32)cc(OC)c1`, the growth in assay [2] was 97.9%; in assay [3], 97.9%; in assay [4] it was 99.6%; in assay [6] it was 102%; in assay [7], 103%.
With `CCN1C(=S)N(CC)C2Nn3c(s/c(=C4\C(=O)N(C)c5ccccc54)c3=O)=NC21` (stereo unspecified), the growth in assay [2] is -43.1% (active); in assay [3], 41.1%; in assay [4], 29.8%; in assay [5], 7.36% (active); in assay [6], 79%; in assay [7] it was 27.4%.
On to `c1ccc(CCn2nnc3c(Nc4ccc(N5CCOCC5)cc4)ncnc32)cc1`, for which the growth is 23.8% in assay [2]; 62.8% in assay [3]; 89.1% in assay [4]; 54% in assay [5]; 105% in assay [6]; 53.2% in assay [7].
As to `CCN1C(=O)N(CC)C2Nn3c(s/c(=C\c4cccc(F)c4)c3=O)=NC21` (stereo unspecified), the growth in assay [1] is 80.4%; in assay [2] it was 5.47% (active); in assay [3], 57.4%; in assay [5], 45.4%; in assay [6], 98.7%; in assay [7] it was 49.1%.
As to `Oc1ccc(N=Cc2ccccc2)cc1`, the growth in assay [2] was 97.8%; in assay [3], 99.9%; in assay [4], 84.8%; in assay [5], 60.8%; in assay [7] it was 91.3%.
As for `c1ccc2nc(-c3ccc4ccccc4n3)ccc2c1`, the growth was 93.7% in assay [1]; 91.9% in assay [2]; 100% in assay [3]; 61.8% in assay [4]; 88.7% in assay [5]; 101% in assay [6]. Besides, the growth in assay [7] was 90.4%.
Regarding `COc1cccc2cc(-c3cc4ccccc4[nH]3)/c(=N/C(=S)Nc3ccccc3)oc12`, the growth in assay [1] is 95.2%; in assay [2], 87.9%; in assay [3], 74.1%; in assay [4], 79.5%; in assay [5] it was 59.6%; in assay [6], 82.6%. For the same compound, the growth in assay [7] was 88.3%.
For `Cc1oc2nc[nH]c(=O)c2c1C(=O)/C=C/c1ccc(Cl)cc1`, the growth is 20.2% in assay [1], 8.49% (active) in assay [3], 15.4% in assay [4] and 83.1% in assay [6].
In the case of `CCN1C(=O)N(CC)C2C1NN=c1s/c(=C\c3ccccn3)c(=O)n12` (stereo unspecified), the growth in assay [1] was 80%; in assay [2], -62.1% (active); in assay [3] it was 23.7%; in assay [4], 22.5%; in assay [5], 23.6%; in assay [7], 26%.
With `CNC(C)=O`, the growth is 105% in assay [2]; 105% in assay [3]; 90.5% in assay [4]; 105% in assay [5]; 106% in assay [7].

For the origin of these results see PubChem BioAssay (NCI).
